KCNQ2 pot = potentiators of rat KCNQ2 potassium channel; Potassium voltage-gated channel subfamily KQT member 2 (Rattus norvegicus), O88943; CHO-K1 KCNQ2, FluxOR thallium flux fluorescence; active compounds read high; B-score at 10 µM; 0.54% of 310,000 active; AID 2239, 2010;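 active = fluorescence ratio B-score at least 3 SD of library B-scores, with initial fluorescence B-score within 3 of them, cut at about 5.3 in these data; same plate scores as AID 2156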;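 note: B-score of peak minus minimum over baseline fluorescence ratio after K+ and Tl+ stimulus; positive B-score means potentiation of KCNQ2 with more thallium influx and brighter signal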
Target sequence (O88943 whole entry, looked up): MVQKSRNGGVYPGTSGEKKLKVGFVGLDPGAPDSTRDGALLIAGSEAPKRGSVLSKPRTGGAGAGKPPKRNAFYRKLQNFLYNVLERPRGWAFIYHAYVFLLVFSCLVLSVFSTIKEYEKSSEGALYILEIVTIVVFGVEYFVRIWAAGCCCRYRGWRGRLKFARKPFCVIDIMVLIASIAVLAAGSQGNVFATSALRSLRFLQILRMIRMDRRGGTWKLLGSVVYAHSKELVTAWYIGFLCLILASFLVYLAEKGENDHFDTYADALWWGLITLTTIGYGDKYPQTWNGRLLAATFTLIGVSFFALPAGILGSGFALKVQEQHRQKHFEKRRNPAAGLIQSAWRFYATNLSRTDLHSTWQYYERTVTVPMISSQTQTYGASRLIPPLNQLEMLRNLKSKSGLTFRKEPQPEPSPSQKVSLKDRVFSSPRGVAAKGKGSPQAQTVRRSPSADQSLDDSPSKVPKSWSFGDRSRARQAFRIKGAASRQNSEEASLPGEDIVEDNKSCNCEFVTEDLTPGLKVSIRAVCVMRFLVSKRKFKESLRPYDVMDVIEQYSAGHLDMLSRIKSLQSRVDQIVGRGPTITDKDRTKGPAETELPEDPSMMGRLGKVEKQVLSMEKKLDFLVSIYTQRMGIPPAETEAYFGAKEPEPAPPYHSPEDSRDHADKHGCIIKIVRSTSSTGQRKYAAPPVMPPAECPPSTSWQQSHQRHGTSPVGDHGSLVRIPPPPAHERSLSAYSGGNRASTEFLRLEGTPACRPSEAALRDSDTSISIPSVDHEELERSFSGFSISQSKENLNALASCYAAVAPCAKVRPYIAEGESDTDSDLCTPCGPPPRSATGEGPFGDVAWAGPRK
KCNQ2 block = rat KCNQ2 potassium channel inhibitors, primary screen, cell-based, CHO-K1, FluxOR thallium flux, B-score. 20 min; active compounds read low. B-score at 10 µM. Potassium voltage-gated channel subfamily KQT member 2 (Rattus norvegicus), O88943. AID 2156, 2009. 1.1% of 310,000 active;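 active = fluorescence ratio B-score at most minus 3 library SDs, with starting brightness B-score within 2 library SDs, cut at about -5.5 in these data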
Active calls of the source: *. Hits are enriched below; roughly 1.6% of the tested compounds scored in any of these assays.

For O=C(NC(=S)Nc1nc(-c2ccc(Cl)cc2)cs1)c1cccs1 the results were KCNQ2 pot 1.09 and KCNQ2 block inactive.
CC(=O)Nc1ccc(NC(=O)CSc2nnc(NC(=O)C3CC(=O)N(c4ccccc4)C3)s2)cc1 (centres undefined) was read as KCNQ2 pot 0.95 and KCNQ2 block inactive.
For CCOc1ccc(OCCOCCN2CCc3ccccc3C2)cc1 the results were KCNQ2 pot 1.21 and KCNQ2 block inactive.
Screening Fc1ccccc1C1CC(c2ccco2)=Nc2ccccc2S1 (centres undefined) returned KCNQ2 pot -7.27 and KCNQ2 block -7.27*.
Screening O=C(O)c1cccc(N/N=C/c2cc(Br)cc(Br)c2O)c1 returned KCNQ2 pot 5.83* and KCNQ2 block inactive.
CN(C)S(=O)(=O)n1cc(/C=C(\NC(=O)c2ccccc2)C(=O)N2CCOCC2)c2ccccc21 was read as KCNQ2 pot 0.9 and KCNQ2 block inactive.
For COc1ccc(Nc2cc(C(=O)N3CCc4ccccc4C3)c3ccccc3n2)c(OC)c1 the results were KCNQ2 pot -7.96 and KCNQ2 block -7.96*.
CCOC(=O)N1CCN(CC(=O)Nc2ccc(F)cc2F)CC1 was read as KCNQ2 block inactive.
`Nc1nc(-c2ccc(C(=O)O)cc2)cs1` gave KCNQ2 pot 0.08 and KCNQ2 block inactive.
CCCC(=O)Nc1ccc(C(=O)Nc2cc(C(F)(F)F)ccc2Cl)cc1 was read as KCNQ2 block inactive.
Screening CC1Cc2ccccc2N1C(=O)CCn1c(=O)sc2ccccc21 (centres undefined) returned KCNQ2 pot -6.04 and KCNQ2 block -6.04*.
Screening O=c1c(C=NCCN2CCNCC2)c(-c2ccccc2)[nH]n1-c1ccc([N+](=O)[O-])cc1 returned KCNQ2 pot -7.04 and KCNQ2 block -7.04*.
`CCOC(=O)c1ccc(Nc2ncnc3ccc(C)cc23)cc1` gave KCNQ2 pot 0.62 and KCNQ2 block inactive.
CCCCc1ccc(NC(=O)CC(C)=O)cc1 was read as KCNQ2 pot 1.02 and KCNQ2 block inactive.
Screening COc1ccccc1NC(=O)c1sc2ncn(Cc3ccccc3C)c(=O)c2c1C returned KCNQ2 pot -5.85 and KCNQ2 block -5.85*.
Cc1ccc(C(=O)OCC(=O)c2c[nH]c3ccccc23)cc1 was read as KCNQ2 pot 0.98 and KCNQ2 block inactive.
Screening CCOc1ccc(C(=O)CCC(=O)N2CCC(C(=O)OC)CC2)cc1 returned KCNQ2 pot 0.75 and KCNQ2 block inactive.
For O=C(Nc1ccccc1N1CCCC1)c1cc(S(=O)(=O)N2CCOCC2)ccc1Cl the results were KCNQ2 pot -5.9 and KCNQ2 block -5.9*.
`COc1ccc(CNC(=O)c2nc(S(=O)(=O)Cc3ccccc3)ncc2Cl)cc1` gave KCNQ2 block inactive.
For Cc1ccc(C)n1-n1cnc2sc3c(c2c1=O)CCCCC3 the results were KCNQ2 pot -7.47 and KCNQ2 block -7.47*.
Screening CCCC12CN(C(=O)c3ccco3)CC(CCC)(CN(C(=O)c3ccco3)C1)C2=O returned KCNQ2 block inactive.
COc1ccc(C)cc1NC(=O)c1cc(S(=O)(=O)N2CCOCC2)cn1C was read as KCNQ2 block inactive.
`Cc1cc(C(=O)NNC(=O)c2ccc(C(F)(F)F)cc2)no1` gave KCNQ2 pot 1.75 and KCNQ2 block inactive.
Screening O=C(NC1CCCCC1)c1ccc(S(=O)(=O)NCc2ccco2)cc1 returned KCNQ2 block inactive.
CCC(C)Nc1nc2ccccc2n2c(C)nnc12 (centres undefined) was read as KCNQ2 pot 0.4 and KCNQ2 block inactive.
Screening COc1cc(NC(=O)CCc2nnc3ccc(N4CCCC4)nn23)cc(OC)c1OC returned KCNQ2 block inactive.
Screening Cc1ccc(C(c2nnnn2C(C)(C)C)N(Cc2ccco2)Cc2cccs2)cc1 (centres undefined) returned KCNQ2 pot -6.15 and KCNQ2 block -6.15*.
CCCCCOC(=O)Nc1nnc(CCCCC)s1 was read as KCNQ2 block inactive.
O=C(COc1ccccc1)Nc1cc(C(F)(F)F)ccc1N1CCCC1 was read as KCNQ2 block inactive.
For O=C(CSc1nnc(Cc2cccs2)n1CCc1ccccc1)N1CCCc2ccccc21 the results were KCNQ2 pot -6.47 and KCNQ2 block -6.47*.
For CCn1cc(C(=O)O)c(=O)c2cc(F)c(N3CCN(C(=S)NC(=O)c4ccccc4Cl)CC3)cc21 the results were KCNQ2 pot 0.16 and KCNQ2 block inactive.
For COC(=O)C(CC(=O)c1ccc(Br)cc1)n1ccnc1 (centres undefined) the results were KCNQ2 pot -6.15 and KCNQ2 block -6.15*.
`Oc1ccc(N2CCN(Cc3nc4ccccc4[nH]3)CC2)cc1` gave KCNQ2 block inactive.
For Cc1ccc(CNCCCSc2nc(C)cc(C)n2)cc1 the results were KCNQ2 block inactive.
COc1cccc(-c2onc3ccc(C(C)=O)cc23)c1 was read as KCNQ2 pot 0.61 and KCNQ2 block inactive.
Screening COc1ccc(-c2ccc3oc(-c4ccc(OC)cc4)c(C#CCCO)c3c2)cc1 returned KCNQ2 pot 0.23 and KCNQ2 block inactive.
`CC(C)CNC(=S)N1CCN(C(c2ccccc2)c2ccccc2)CC1` gave KCNQ2 pot -5.88 and KCNQ2 block -5.88*.
Screening Cc1cc(C(=O)CN2C(=O)NC3(CCCc4sccc43)C2=O)c(C)n1-c1ccc(Cl)cc1 (centres undefined) returned KCNQ2 block inactive.
`COc1ccc(S(=O)(=O)N2CCCC(C(=O)N3CCN(C)CC3)C2)cc1Cl` (centres undefined) gave KCNQ2 block inactive.
For CC(C)(C)c1ccc(Cn2c(=N)n(CC(O)c3ccco3)c3ccccc32)cc1 (centres undefined) the results were KCNQ2 block inactive.
Screening COc1cc(NC2=Nc3cccc4cccc2c34)cc(OC)c1OC returned KCNQ2 pot -6.03 and KCNQ2 block -6.03*.
`O=C(Cc1ccccc1)N1CCC(c2nc(-c3ccc(F)cc3)no2)CC1` gave KCNQ2 block inactive.
Cc1cc2cc(C(c3nnnn3C3CCCC3)N(Cc3cccnc3)Cc3ccco3)c(=O)[nH]c2cc1C (centres undefined) was read as KCNQ2 pot -6.02 and KCNQ2 block -6.02*.
CCO/C=C1\N=C(c2ccc(F)cc2)OC1=O was read as KCNQ2 pot 1.59 and KCNQ2 block inactive.
`CCCCn1c(SCC(=O)NCCOC)nc2ccc(N3CCOCC3)cc2c1=O` gave KCNQ2 pot 1.76 and KCNQ2 block inactive.
`CCc1cc2c(=O)[nH]c(-c3ccccn3)nc2s1` gave KCNQ2 pot 10.9* and KCNQ2 block inactive.
Screening Cc1cc(OCc2cc(C(=O)N3CCN(CC4CC4)CC3)no2)cc(C)c1Cl returned KCNQ2 block inactive.

Bioassay records: PubChem, Johns Hopkins Ion Channel Center
